Results: PubChem BioAssay
Records with an inconclusive call do not appear. For some assays here: Measured potencies and affinities stand elsewhere. Active and inactive are the calls of the source. Unless noted, how the calls were made is not given here.

Biological target: ATP-dependent translocase ABCB1 (Homo sapiens) (UniProt P08183)
Sequence (P08183 whole entry, looked up): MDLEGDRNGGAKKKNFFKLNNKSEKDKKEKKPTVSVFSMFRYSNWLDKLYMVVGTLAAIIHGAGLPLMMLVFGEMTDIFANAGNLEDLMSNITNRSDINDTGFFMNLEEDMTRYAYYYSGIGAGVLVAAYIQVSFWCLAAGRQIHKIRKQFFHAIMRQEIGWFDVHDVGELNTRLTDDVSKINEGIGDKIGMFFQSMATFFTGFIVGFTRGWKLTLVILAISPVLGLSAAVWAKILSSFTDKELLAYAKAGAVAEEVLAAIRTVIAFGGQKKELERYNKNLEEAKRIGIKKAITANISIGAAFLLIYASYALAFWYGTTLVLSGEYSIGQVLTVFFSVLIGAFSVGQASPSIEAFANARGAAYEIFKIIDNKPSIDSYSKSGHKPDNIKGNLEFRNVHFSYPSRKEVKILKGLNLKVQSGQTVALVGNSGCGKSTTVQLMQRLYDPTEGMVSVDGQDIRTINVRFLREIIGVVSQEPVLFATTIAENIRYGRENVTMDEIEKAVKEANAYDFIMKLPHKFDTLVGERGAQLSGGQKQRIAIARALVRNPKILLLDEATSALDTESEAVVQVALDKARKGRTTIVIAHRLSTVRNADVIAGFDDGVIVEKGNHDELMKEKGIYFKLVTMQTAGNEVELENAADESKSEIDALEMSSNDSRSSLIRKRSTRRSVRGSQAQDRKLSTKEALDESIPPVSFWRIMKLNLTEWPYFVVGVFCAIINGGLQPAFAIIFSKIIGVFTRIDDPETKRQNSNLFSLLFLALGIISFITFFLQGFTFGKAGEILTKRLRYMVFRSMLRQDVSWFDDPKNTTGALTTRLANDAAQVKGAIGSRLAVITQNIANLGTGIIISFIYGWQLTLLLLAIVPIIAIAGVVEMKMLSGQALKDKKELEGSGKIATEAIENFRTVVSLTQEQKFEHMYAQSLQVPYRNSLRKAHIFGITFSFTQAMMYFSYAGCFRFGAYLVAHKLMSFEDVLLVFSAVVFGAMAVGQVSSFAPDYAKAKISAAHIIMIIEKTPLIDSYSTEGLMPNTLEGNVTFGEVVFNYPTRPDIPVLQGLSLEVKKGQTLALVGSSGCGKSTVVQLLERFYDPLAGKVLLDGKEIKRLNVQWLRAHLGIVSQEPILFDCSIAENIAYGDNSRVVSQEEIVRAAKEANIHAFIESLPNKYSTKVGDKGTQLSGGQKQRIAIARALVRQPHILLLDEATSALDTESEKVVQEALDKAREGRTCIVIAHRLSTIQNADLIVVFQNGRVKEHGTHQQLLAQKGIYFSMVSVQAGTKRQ
Assay: P-glycoprotein substrate transport blockade – cell-based (AID 377; in the data active means fluorescence slope change above about 50%)
Conditions: MDR1-expressing cells, fluorescent substrate accumulation slope; stronger effect = higher value; concentration not given here
With `C[C@H]1O[C@@H](O[C@H]2[C@@H](O)C[C@H](O[C@H]3[C@@H](O)C[C@H](O[C@H]4CC[C@@]5(C)[C@H](CC[C@@H]6[C@@H]5C[C@@H](O)[C@]5(C)[C@@H](C7=CC(=O)OC7)CC[C@]65O)C4)O[C@@H]3C)O[C@@H]2C)C[C@H](O)[C@@H]1O` the fluorescence slope change was 24.1% (inactive).
In the case of `CC(=O)[C@H]1CC[C@H]2[C@@H]3CCC4=CC(=O)CC[C@]4(C)[C@H]3CC[C@]12C`, the fluorescence slope change is reported as 82.5% (active).
With `CC(C)C[C@H]1C(=O)N2CCC[C@H]2[C@]2(O)O[C@](NC(=O)[C@@H]3C=C4c5cccc6[nH]c(Br)c(c56)C[C@H]4N(C)C3)(C(C)C)C(=O)N12` the fluorescence slope change was 115% (active).
In the case of `C[C@H]1C[C@H]2[C@@H]3CCC4=CC(=O)C=C[C@]4(C)[C@@]3(F)[C@@H](O)C[C@]2(C)[C@@]1(O)C(=O)CO`, the fluorescence slope change is reported as 18% (inactive).

Tested on: not listed separately
Assay: blockers of polyQ-driven CASP3 activation – cell-based (AID 1583)
Conditions: polyglutamine-induced caspase-3 activation, cell assay; stronger effect = higher value; concentration not given here
With `O=C(O)C1=CCNCC1` the inhibition was 3.63%.
For `O=C(O)c1c2ccccc2cc2ccccc12`, the inhibition was -6.04%.
With `CCCn1c(=O)c2[nH]c(C3CCCC3)nc2n(CCC)c1=O` the inhibition was 8.56%.
`O=C(O)c1cc(=O)c2ccccc2[nH]1` showed an inhibition of -5.47%.

Tested on: not listed separately
Assay: yeast 75Q aggregation reduction – 75Q-TubU reporter (AID 1593)
Conditions: Yeast 75Q polyglutamine aggregation reporter
`O=C(O)C1=CCNCC1` showed a score of 1.62.
In the case of `O=C(O)c1c2ccccc2cc2ccccc12`, the score is reported as 0.43.
`CCCn1c(=O)c2[nH]c(C3CCCC3)nc2n(CCC)c1=O` showed a score of 1.24.
Molecule `O=C(O)c1cc(=O)c2ccccc2[nH]1` has a score of 1.02.

Tested on: not listed separately
Assay: restoration of touch response, mutant HTT neurons – whole organism, C. elegans mechanosensory neurons, N-terminal huntingtin (AID 1599)
Conditions: C. elegans polyQ-huntingtin mechanosensory neurons, stronger effect = higher value
`O=C(O)C1=CCNCC1` showed a rescue above control of -1.41.
`O=C(O)c1c2ccccc2cc2ccccc12` gave a rescue above control of 12.4.
`CCCn1c(=O)c2[nH]c(C3CCCC3)nc2n(CCC)c1=O` gave a rescue above control of 18.1.
In the case of `O=C(O)c1cc(=O)c2ccccc2[nH]1`, the rescue above control is reported as 12.3.

Tested on: not listed separately
Assay: blockers of cytochrome c efflux from mitochondria – biochemical, purified mitochondria (AID 1603);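 further: mouse liver mitochondria challenged with calcium chloride; signal normalized to the plate average as 100%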
Conditions: stronger effect = lower value
Molecule `O=C(O)C1=CCNCC1` has a cytochrome c release ratio of 1.01.
Work on `O=C(O)c1c2ccccc2cc2ccccc12` yielded a cytochrome c release ratio of 0.85.
Work on `CCCn1c(=O)c2[nH]c(C3CCCC3)nc2n(CCC)c1=O` yielded a cytochrome c release ratio of 0.92.
`O=C(O)c1cc(=O)c2ccccc2[nH]1` showed a cytochrome c release ratio of 0.92.

Tested on: not listed separately
Assay: polyglutamine aggregate formation blockers (AID 1604)
Conditions: polyglutamine-induced protein aggregation inhibition assay; stronger effect = higher value; concentration not given here
In the case of `O=C(O)C1=CCNCC1`, the inhibition of aggregation is reported as 45.5%.
Molecule `O=C(O)c1c2ccccc2cc2ccccc12` has an inhibition of aggregation of 33.3%.
Work on `CCCn1c(=O)c2[nH]c(C3CCCC3)nc2n(CCC)c1=O` yielded an inhibition of aggregation of 1.59%.
In the case of `O=C(O)c1cc(=O)c2ccccc2[nH]1`, the inhibition of aggregation is reported as 69.7%.

Tested on: not listed separately
Assay: glutamate transport activators, MN-1 cells, MN-1 cell line (AID 1612);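 further: 0% = mean of DMSO vehicle wells on each plate; positive means more glutamate uptake than control and negative means less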
Conditions: MN-1 motor neuron cells, stronger effect = higher value
`O=C(O)C1=CCNCC1` gave a glutamate uptake change of 8.29%.
Work on `O=C(O)c1c2ccccc2cc2ccccc12` yielded a glutamate uptake change of 11%.
For `CCCn1c(=O)c2[nH]c(C3CCCC3)nc2n(CCC)c1=O`, the glutamate uptake change was -12.9%.
Work on `O=C(O)c1cc(=O)c2ccccc2[nH]1` yielded a glutamate uptake change of -1.73%.

Tested on: not listed separately
Assay: GFP-Q80 aggregate reduction, neuronal-like cells, cell-based, NGF-treated PC12, GFPQ80 (AID 1614);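 further: lower means fewer inclusions and 0 means no inclusions at all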
Conditions: PC12 NGF-treated GFP-polyQ80 inclusion reduction
In the case of `O=C(O)C1=CCNCC1`, the inclusion score is reported as 2.
With `O=C(O)c1c2ccccc2cc2ccccc12` the inclusion score was 2.
For `CCCn1c(=O)c2[nH]c(C3CCCC3)nc2n(CCC)c1=O`, the inclusion score was 2.
Work on `O=C(O)c1cc(=O)c2ccccc2[nH]1` yielded an inclusion score of 2.

Tested on: not listed separately
Assay: 75Q-TubH aggregate inhibition, S. cerevisiae, yeast (AID 1616)
Conditions: S. cerevisiae 75Q-TubH polyglutamine aggregation suppression; stronger effect = higher value
In the case of `O=C(O)C1=CCNCC1`, the aggregation suppression score is reported as 1.29.
Work on `O=C(O)c1c2ccccc2cc2ccccc12` yielded an aggregation suppression score of 0.249.
For `CCCn1c(=O)c2[nH]c(C3CCCC3)nc2n(CCC)c1=O`, the aggregation suppression score was 1.32.
For `O=C(O)c1cc(=O)c2ccccc2[nH]1`, the aggregation suppression score was 0.981.

Tested on: not listed separately
Assay: compounds altering circadian rhythm period length – cell-based, LOPAC library, luminescence reporter (AID 2774);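 further: values are relative to mean of DMSO wells on each plate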
Conditions: circadian reporter cells, at 7 µM, actives lie on both sides
In the case of `COc1cccc(OC)c1OCCNCC1COc2ccccc2O1` (stereo not drawn), the period change is reported as 0.335 h (inactive).
In the case of `O=C(O)C1=CCNCC1`, the period change is reported as 0.375 h (inactive).
In the case of `CCCn1c(=O)c2[nH]c(C3CCCC3)nc2n(CCC)c1=O`, the period change is reported as -0.025 h (inactive).
For `CN[C@H](CC(C)C)C(=O)N[C@H]1C(=O)N[C@@H](CC(N)=O)C(=O)N[C@H]2C(=O)N[C@H]3C(=O)N[C@H](C(=O)N[C@H](C(=O)O)c4cc(O)cc(O)c4-c4cc3ccc4O)[C@H](O)c3ccc(c(Cl)c3)Oc3cc2cc(c3O[C@@H]2O[C@H](CO)[C@@H](O)[C@H](O)[C@H]2O[C@H]2C[C@](C)(N)[C@H](O)[C@H](C)O2)Oc2ccc(cc2Cl)[C@H]1O`, the period change was -0.05 h (inactive).
For `O=C(O)C1=CCCNC1`, the period change was 0.125 h (inactive).
With `COc1cc(NS(C)(=O)=O)ccc1Nc1c2ccccc2nc2ccccc12` the period change was -0.215 h (inactive).
With `O=C(O)c1cc(=O)c2ccc(Cl)cc2[nH]1` the period change was -0.105 h (inactive).
With `CC(=O)[C@H]1CC[C@H]2[C@@H]3CCC4=CC(=O)CC[C@]4(C)[C@H]3CC[C@]12C` the period change was 0.25 h (inactive).
For `O=C(O)c1cc(=O)c2ccccc2[nH]1`, the period change was 0.025 h (inactive).
In the case of `CC(C)C[C@H]1C(=O)N2CCC[C@H]2[C@]2(O)O[C@](NC(=O)[C@@H]3C=C4c5cccc6[nH]c(Br)c(c56)C[C@H]4N(C)C3)(C(C)C)C(=O)N12`, the period change is reported as 0.365 h (inactive).

Tested on: not listed separately
Assay: compounds altering viability of human ES cells (AID 493140);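 further: cells exposed to compounds for four days before counting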
Conditions: human embryonic stem cell survival screen; stronger effect = higher value
With `C[C@H]1O[C@@H](O[C@H]2[C@@H](O)C[C@H](O[C@H]3[C@@H](O)C[C@H](O[C@H]4CC[C@@]5(C)[C@H](CC[C@@H]6[C@@H]5C[C@@H](O)[C@]5(C)[C@@H](C7=CC(=O)OC7)CC[C@]65O)C4)O[C@@H]3C)O[C@@H]2C)C[C@H](O)[C@@H]1O` the survival was 0.667 (inactive).
With `CN[C@H](CC(C)C)C(=O)N[C@H]1C(=O)N[C@@H](CC(N)=O)C(=O)N[C@H]2C(=O)N[C@H]3C(=O)N[C@H](C(=O)N[C@H](C(=O)O)c4cc(O)cc(O)c4-c4cc3ccc4O)[C@H](O)c3ccc(c(Cl)c3)Oc3cc2cc(c3O[C@@H]2O[C@H](CO)[C@@H](O)[C@H](O)[C@H]2O[C@H]2C[C@](C)(N)[C@H](O)[C@H](C)O2)Oc2ccc(cc2Cl)[C@H]1O` the survival was 13.8 (inactive).
With `C=C(C)[C@@H]1CC[C@]2(C(=O)O)CC[C@]3(C)[C@H](CC[C@@H]4[C@@]5(C)CC[C@H](O)C(C)(C)[C@@H]5CC[C@]43C)[C@@H]12` the survival was 9.75 (inactive).
For `C[C@H](CCC(=O)O)[C@H]1CC[C@H]2[C@@H]3[C@H](O)C[C@@H]4C[C@H](O)CC[C@]4(C)[C@H]3CC[C@]12C`, the survival was 11.7 (inactive).
With `CC(=O)[C@H]1CC[C@H]2[C@@H]3CCC4=CC(=O)CC[C@]4(C)[C@H]3CC[C@]12C` the survival was 8.58 (inactive).
For `CC(C)C[C@H]1C(=O)N2CCC[C@H]2[C@]2(O)O[C@](NC(=O)[C@@H]3C=C4c5cccc6[nH]c(Br)c(c56)C[C@H]4N(C)C3)(C(C)C)C(=O)N12`, the survival was 29.8 (inactive).
In the case of `C[C@H]1C[C@H]2[C@@H]3CCC4=CC(=O)C=C[C@]4(C)[C@@]3(F)[C@@H](O)C[C@]2(C)[C@@]1(O)C(=O)CO`, the survival is reported as 9.67 (inactive).
